Some test systems named below: NCI-H23 lung; NCI-H226 lung; NCI-H322M lung; NCI-H460 lung; HOP-92 NSCLC; NCI-H522 lung; A549/ATCC NSCLC; 786-0 renal; COLO 205 colon; DU-145 prostate; MALME-3M melanoma; MDA-MB-231 breast; RXF 393 renal; SF-295 CNS; SF-539 CNS; UACC-257 melanoma; M14 melanoma; K-562 leukemia; SF-268 CNS.
What all share (assay): NCI-60 one-dose screen, 48 h (100 = growth as untreated, 0 = no growth, -100 = all killed)
Holding throughout (details): 10 µM unless noted

Data on 9 compounds can be found in PubChem BioAssay (NCI).

This is part of a sample that, as a whole, favours compounds with a hit. Of some 83,000 tested, about 20% had one in any assay.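 Cell lines were cultured in 96-well plates, exposed to a single compound concentration, and assessed for percent growth 48 hours later.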 Unmarked numbers belong to inactive results. Active and inactive are the calls of the source. The calls were made as follows: active = growth percent below 10; inactive = the rest.

Regarding `Cc1nc2n[nH]c(N)c2nc1C`, the growth with NCI-H23 lung is 102%; in the assay with NCI-H226 lung, 99.9%; with NCI-H322M lung, 93.1%; in the assay with NCI-H460 lung it was 111%; with HOP-92 NSCLC, 100%; in the assay with NCI-H522 lung it was 93.9%. The growth with A549/ATCC NSCLC is 99.2%; with 786-0 renal it was 105%; with COLO 205 colon, 109%; in the assay with DU-145 prostate, 119%; in the assay with MALME-3M melanoma, 105%; in the assay on MDA-MB-231 breast, 120%. The growth in the assay on RXF 393 renal is 119%; in the assay with SF-295 CNS, 105%; in the assay with SF-539 CNS it was 103%; in the assay on UACC-257 melanoma, 96.8%; in the assay with M14 melanoma it was 125%.

Regarding `O=NN(CC(=O)NNc1ccccc1)CC(=O)NNc1ccccc1`, the growth with NCI-H23 lung is 103%; with NCI-H226 lung it was 85.9%; in the assay on NCI-H322M lung, 85%; in the assay on NCI-H460 lung, 66.2%; in the assay on HOP-92 NSCLC, 88.5%; in the assay with NCI-H522 lung it was 52%. Also, the growth is 65.9% in the assay on A549/ATCC NSCLC; 90.9% in the assay with 786-0 renal; 68.6% in the assay with COLO 205 colon; 68.7% with DU-145 prostate; 11.8% in the assay on K-562 leukemia; 102% in the assay on MALME-3M melanoma. The growth in the assay on MDA-MB-231 breast is 58.7%; in the assay on RXF 393 renal, 84.9%; in the assay on SF-268 CNS, 59.7%; in the assay on SF-539 CNS, 72%; in the assay on UACC-257 melanoma, 95.4%; in the assay on M14 melanoma it was 33.1%.

As for `Cc1cc(N=Nc2ccc(-c3ccc(N=Nc4ccc(O)c(C(=O)O)c4)cc3)cc2)c(N)c(N=Nc2ccc(C(=O)O)cc2)c1N`, the growth with NCI-H23 lung is 93.4%; with NCI-H226 lung, 92.4%; with NCI-H322M lung, 99.9%; in the assay on NCI-H460 lung, 117%; in the assay on HOP-92 NSCLC it was 71.8%; with NCI-H522 lung it was 85.2%. In addition, the growth in the assay on A549/ATCC NSCLC was 102%; with 786-0 renal it was 84.4%; in the assay with COLO 205 colon, 108%; in the assay with DU-145 prostate, 110%; in the assay on K-562 leukemia it was 75.1%; with MALME-3M melanoma it was 95.2%. Also, the growth is 102% in the assay on MDA-MB-231 breast; 94.7% in the assay on RXF 393 renal; 98.7% in the assay with SF-268 CNS; 93.2% with SF-539 CNS; 110% with UACC-257 melanoma; 86.5% with M14 melanoma.

For the compound `c1ccc2c(c1)cnc1ccccc12`, the growth in the assay with NCI-H23 lung is 102%; in the assay with NCI-H226 lung, 111%; in the assay with NCI-H322M lung, 103%; with NCI-H460 lung, 110%; with HOP-92 NSCLC, 99.5%; in the assay on NCI-H522 lung it was 81.6%. Moreover, the growth was 93.7% in the assay on A549/ATCC NSCLC; 92.6% in the assay on 786-0 renal; 111% with DU-145 prostate; 97.2% with K-562 leukemia; 127% in the assay with MALME-3M melanoma; 108% with MDA-MB-231 breast. For the same compound, the growth with RXF 393 renal is 88.5%; in the assay on SF-268 CNS it was 97.4%; in the assay on SF-295 CNS it was 113%; in the assay with SF-539 CNS, 101%; in the assay with UACC-257 melanoma, 103%; with M14 melanoma, 99.6%.

For the compound `Cc1ccc(NC(=O)c2nc(S(C)(=O)=O)oc2-c2ccc(F)cc2)cc1Nc1ccc2ncn(C)c(=O)c2c1`, the growth was 60.4% in the assay with NCI-H23 lung; 85.2% with NCI-H226 lung; 108% in the assay with NCI-H322M lung; 83.6% with NCI-H460 lung; -7.9% (active) in the assay on NCI-H522 lung; 102% in the assay on A549/ATCC NSCLC. Also, the growth in the assay with 786-0 renal is 78.8%; in the assay with COLO 205 colon it was -8.69% (active); in the assay on DU-145 prostate it was 57.8%; in the assay on K-562 leukemia, -22.8% (active); in the assay on MALME-3M melanoma it was 23.7%; in the assay on MDA-MB-231 breast, 31%. Also, the growth is 45% with RXF 393 renal; 68.3% in the assay on SF-268 CNS; 98.8% in the assay on SF-295 CNS; 95.3% with SF-539 CNS; 82.5% with UACC-257 melanoma; 39.4% in the assay with M14 melanoma.

For the compound `CCCCn1c(-c2ccc(F)cc2)nc2cc(OC)c(OC)cc2c1=O`, the growth was 101% with NCI-H23 lung; 93.8% in the assay on NCI-H226 lung; 78% in the assay with NCI-H322M lung; 112% with NCI-H460 lung; 66.1% with HOP-92 NSCLC; 93.7% in the assay with NCI-H522 lung. Further, the growth was 19.7% in the assay on A549/ATCC NSCLC; 121% in the assay on COLO 205 colon; 111% in the assay on DU-145 prostate; 85.5% in the assay with K-562 leukemia; 71.8% in the assay with MALME-3M melanoma; 87.1% with MDA-MB-231 breast. The growth in the assay on SF-268 CNS is 101%; in the assay with SF-539 CNS it was 101%; with UACC-257 melanoma, -32.2% (active); in the assay with M14 melanoma, 127%.

Regarding `COc1cc(-c2n/c(=C\c3c(O)[nH]c4cc(Cl)ccc34)cc3c2=Nc2ccccc2-3)cc(OC)c1OC`, the growth is 45.2% in the assay with NCI-H23 lung; 89.9% in the assay with NCI-H226 lung; 62.3% in the assay with NCI-H322M lung; 59.7% with NCI-H460 lung; 27.2% in the assay with HOP-92 NSCLC; 54.6% in the assay on NCI-H522 lung. Also, the growth in the assay on A549/ATCC NSCLC is 59.5%; with 786-0 renal it was 34.5%; in the assay on COLO 205 colon, 58.6%; in the assay on DU-145 prostate, 30.6%; in the assay with K-562 leukemia, 49.1%; in the assay with MDA-MB-231 breast, 53.1%. Further, the growth with RXF 393 renal is 28.7%; in the assay on SF-268 CNS, 22.5%; with SF-539 CNS, 62.7%; in the assay on UACC-257 melanoma, 40.9%; with M14 melanoma, 37.7%.

As to `COc1ccc(C2C=C(c3ccc(Cl)cc3)N=C3SC=CN32)cc1` (centres undefined), the growth was 101% in the assay with NCI-H23 lung; 112% in the assay with NCI-H226 lung; 133% with NCI-H322M lung; 103% with NCI-H460 lung; 86.4% in the assay with HOP-92 NSCLC; 113% with NCI-H522 lung. In addition, the growth with A549/ATCC NSCLC is 104%; with 786-0 renal, 97.8%; in the assay on COLO 205 colon, 109%; with DU-145 prostate it was 129%; with K-562 leukemia it was 104%; in the assay with MALME-3M melanoma, 108%. For the same compound, the growth with MDA-MB-231 breast was 112%; in the assay on RXF 393 renal, 122%; with SF-268 CNS, 119%; in the assay on SF-539 CNS, 104%; with UACC-257 melanoma, 108%; in the assay on M14 melanoma, 109%.

In the case of `COc1ccc(C2=Nn3c(nnc3-c3ccc(Cl)cc3N)SC2)cc1`, the growth in the assay with NCI-H23 lung was 105%; in the assay with NCI-H226 lung it was 102%; in the assay with NCI-H322M lung, 109%; in the assay with NCI-H460 lung, 104%; with HOP-92 NSCLC, 94.1%; with NCI-H522 lung, 85.6%. The growth in the assay with A549/ATCC NSCLC is 103%; in the assay with 786-0 renal, 107%; with COLO 205 colon it was 108%; in the assay with DU-145 prostate it was 117%; with K-562 leukemia, 102%; with MALME-3M melanoma it was 104%. For the same compound, the growth in the assay with MDA-MB-231 breast was 85.7%; in the assay with RXF 393 renal, 104%; with SF-268 CNS it was 106%; in the assay with SF-295 CNS, 94.3%; in the assay on SF-539 CNS it was 102%; in the assay on UACC-257 melanoma, 95%. The growth in the assay with M14 melanoma is 107%.
